Data from PubChem BioAssay (NCI).
About 83,000 compounds went through this panel and 20% of them were active in at least one assay; those are over-represented in the sample as a whole.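 The test compound was applied at a single concentration to cells in 96-well plates for 48 hours, and percent growth was recorded.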 A number with no mark means an inactive call. Calls of active or inactive are those of the source. How the source made its calls: active means growth percent below 10; inactive means the rest.

Key:
Assay in all cases: NCI-60 one-dose screen, 48 h (100 = growth as untreated, 0 = no growth, -100 = all killed)
Conditions in all cases: 10 µM unless noted
[1] = tested on: DU-145 prostate
[2] = tested on: K-562 leukemia
[3] = tested on: MALME-3M melanoma
[4] = tested on: MDA-MB-231 breast
[5] = tested on: RXF 393 renal
[6] = tested on: SF-268 CNS
[7] = tested on: SF-295 CNS
[8] = tested on: SF-539 CNS
[9] = tested on: UACC-257 melanoma
[10] = tested on: M14 melanoma

Question: `C=C1C(=O)O[C@H]2[C@H]1CC/C(Cn1cc(CNC(=O)Cc3cn(C(=O)c4ccc(Cl)cc4)c4ccc(OC)cc34)nn1)=C\CC[C@@]1(C)O[C@@H]21` was tested. Which growth [1] did it give?
Answer: 31.9%

Question: And the growth [2]?
Answer: -22.6% (active)

Question: What about the growth [3] of the same compound?
Answer: -76.1% (active)

Question: What about the growth [4] of the same compound?
Answer: -24.1% (active)

Question: What about the growth [5] of the same compound?
Answer: -61.3% (active)

Question: And the growth [6]?
Answer: 9.83% (active)

Question: What about the growth [7] of the same compound?
Answer: 83.5%

Question: What about the growth [8] of the same compound?
Answer: -83.7% (active)

Question: What about the growth [9] of the same compound?
Answer: 10.4%

Question: What about the growth [10] of the same compound?
Answer: -32.4% (active)

Question: For `COC(=O)c1nc(-c2ccccc2)oc1S(=O)(=O)N1CCN(c2cccc(Cl)c2)CC1`, which growth [1] is on record?
Answer: 92.7%

Question: What about the growth [2] of the same compound?
Answer: 38.8%

Question: What about the growth [3] of the same compound?
Answer: 100%

Question: And the growth [4]?
Answer: 73.5%

Question: What about the growth [5] of the same compound?
Answer: 84%

Question: And the growth [6]?
Answer: 80.7%

Question: What about the growth [7] of the same compound?
Answer: 90.8%

Question: And the growth [8]?
Answer: 105%

Question: What about the growth [9] of the same compound?
Answer: 80.2%

Question: What about the growth [10] of the same compound?
Answer: 86.9%

Question: For `c1cc(C2=N[C@@H]3c4ccccc4C[C@@H]3O2)nc(C2=N[C@@H]3c4ccccc4C[C@@H]3O2)c1`, which growth [1] is on record?
Answer: 104%

Question: What about the growth [2] of the same compound?
Answer: 102%

Question: And the growth [3]?
Answer: 103%

Question: What about the growth [4] of the same compound?
Answer: 105%

Question: What about the growth [5] of the same compound?
Answer: 105%

Question: What about the growth [6] of the same compound?
Answer: 97.1%

Question: And the growth [7]?
Answer: 86.9%

Question: What about the growth [8] of the same compound?
Answer: 97%

Question: What about the growth [9] of the same compound?
Answer: 107%

Question: What about the growth [10] of the same compound?
Answer: 99.4%

Question: For `COc1cccc(/C=C2\Oc3cc(OCCCN4CCCC4)ccc3C2=O)c1OC`, which growth [1] is on record?
Answer: 106%

Question: And the growth [2]?
Answer: 73%

Question: And the growth [3]?
Answer: 94%

Question: And the growth [4]?
Answer: 97.2%

Question: And the growth [5]?
Answer: 93.1%

Question: What about the growth [6] of the same compound?
Answer: 91.9%

Question: What about the growth [7] of the same compound?
Answer: 97.4%

Question: What about the growth [8] of the same compound?
Answer: 94.6%

Question: What about the growth [9] of the same compound?
Answer: 99.3%

Question: What about the growth [10] of the same compound?
Answer: 91.5%

Question: With `O=S(=O)(CC(O)(c1ccccc1)c1ccccc1)CC(O)(c1ccccc1)c1ccccc1` as the compound, how does the growth [1] read?
Answer: 74.6%

Question: And the growth [2]?
Answer: 75.8%

Question: What about the growth [3] of the same compound?
Answer: 61.8%

Question: And the growth [4]?
Answer: 71.2%

Question: And the growth [5]?
Answer: 93.4%

Question: And the growth [6]?
Answer: 85.3%

Question: And the growth [7]?
Answer: 74.8%

Question: And the growth [8]?
Answer: 2.42% (active)

Question: What about the growth [9] of the same compound?
Answer: 102%

Question: And the growth [10]?
Answer: 95.2%

Question: What does the source list for `CC(=O)Nc1ccc(/C=C/C(=O)c2ccccc2)cc1`?
Answer: growth [1]: 86.6%; growth [2]: 36.7%; growth [3]: 120%; growth [4]: 104%; growth [5]: 68.2%; growth [6]: 89.1%; growth [7]: 106%; growth [8]: 96.6%; growth [9]: 89.3%; growth [10]: 97.7%

Question: What does the source list for `COc1cc(NC(=O)SC2=NCCS2)cc(OC)c1`?
Answer: growth [1]: 101%; growth [2]: 93.6%; growth [3]: 102%; growth [4]: 110%; growth [5]: 120%; growth [6]: 106%; growth [7]: 113%; growth [8]: 90.6%; growth [9]: 104%; growth [10]: 103%

Question: For `O=C(Nc1ccncc1)C(=O)c1cn(S(=O)(=O)c2ccccc2F)c2ccccc12`, which growth [1] is on record?
Answer: 24.9%

Question: What about the growth [2] of the same compound?
Answer: 22.8%

Question: What about the growth [3] of the same compound?
Answer: 41.2%

Question: What about the growth [4] of the same compound?
Answer: 39.9%

Question: What about the growth [5] of the same compound?
Answer: 28.6%

Question: And the growth [6]?
Answer: 42.2%

Question: And the growth [7]?
Answer: 22.5%

Question: And the growth [8]?
Answer: 6.94% (active)

Question: What about the growth [9] of the same compound?
Answer: 63.1%

Question: What about the growth [10] of the same compound?
Answer: 14.8%

Question: What does the source list for `CN(CCCCCl)P(=O)(OCc1ccc([N+](=O)[O-])o1)C(F)(F)C[C@H](NC(=O)CNC(=O)c1ccc(N=[N+]=[N-])cc1)C(=O)NCCc1ccc(O)cc1` (stereo not given in full)?
Answer: growth [1]: 117%; growth [2]: 40.4%; growth [3]: 79.6%; growth [4]: 108%; growth [5]: 47.6%; growth [6]: 98.1%; growth [7]: 101%; growth [8]: 104%; growth [9]: 104%; growth [10]: 90%

Question: `COc1ccc(OC)c(/C=C2\Oc3cc(OCCCN4CCCC4)ccc3C2=O)c1` was tested. Which growth [1] did it give?
Answer: 79.6%

Question: What about the growth [2] of the same compound?
Answer: -5.23% (active)

Question: What about the growth [3] of the same compound?
Answer: 104%

Question: What about the growth [4] of the same compound?
Answer: 68.8%

Question: What about the growth [5] of the same compound?
Answer: 73.4%

Question: And the growth [6]?
Answer: 79.8%

Question: What about the growth [7] of the same compound?
Answer: 97.4%

Question: What about the growth [8] of the same compound?
Answer: 46%

Question: What about the growth [9] of the same compound?
Answer: 40.5%

Question: What about the growth [10] of the same compound?
Answer: -2.52% (active)

Question: Which results are given for `Cc1ccc(S(=O)(=O)c2nc(-c3ccccc3)oc2S(C)(=O)=O)cc1`?
Answer: growth [1]: 30.4%; growth [2]: 2.49% (active); growth [3]: -77.8% (active); growth [4]: 13.6%; growth [5]: 10.4%; growth [6]: 68.6%; growth [7]: 89.4%; growth [8]: -23.1% (active); growth [9]: 74.8%; growth [10]: 17.8%

Question: What does the source list for `C=C1CCC2C3(C)COC(c4ccc(N(C)C)cc4)OC3CCC2(C)C1C/C=C1/C(=O)OCC1O` (stereo not given)?
Answer: growth [1]: 7.35% (active); growth [2]: 44%; growth [3]: 105%; growth [4]: 85.4%; growth [5]: 1.3% (active); growth [6]: 74.9%; growth [7]: 95.6%; growth [8]: 99.2%; growth [9]: 49.5%; growth [10]: 71.7%

Question: Which growth [1] does the source give for `COc1ccc(-n2c(-c3ccccc3)c(-c3ccccc3)c3c(SCC(=O)N/N=C/c4ccc(Cl)cc4)ncnc32)cc1` here?
Answer: 95.4%

Question: And the growth [2]?
Answer: 80.7%

Question: And the growth [3]?
Answer: 107%

Question: And the growth [4]?
Answer: 82.1%

Question: What about the growth [5] of the same compound?
Answer: 97.3%

Question: What about the growth [6] of the same compound?
Answer: 88.5%

Question: What about the growth [7] of the same compound?
Answer: 92.9%

Question: And the growth [8]?
Answer: 93.8%

Question: And the growth [9]?
Answer: 95.1%

Question: And the growth [10]?
Answer: 99.5%
